According to the OligoGym collection:

Molecular target: MUC4
Assay: pooled miR-30 sensor sort-seq; sequence = guide strand
Settings: shRNA
Also: reference of the scale not given here.

Question: How did the sensor-assay potency score (higher = more potent) turn out when TAGATGGAGAAGGACACACAGC was run?
Answer: The sensor-assay potency score (higher = more potent) was -1.17.

Question: With TTGAAGAATCCTGACAGCCTTC as the sequence, how does the sensor-assay potency score (higher = more potent) read?
Answer: Its sensor-assay potency score (higher = more potent) is -0.37.

Question: TTGAAGGTGTAACTGACACCAT was tested. Which sensor-assay potency score (higher = more potent) did it give?
Answer: Its sensor-assay potency score (higher = more potent) is 0.0208.

Question: For TTGTCTGTGAAGTAGAGGGAAT, which sensor-assay potency score (higher = more potent) is on record?
Answer: Its sensor-assay potency score (higher = more potent) is -1.17.

Question: For TTCAGGAAATAGGAGAACCTGG, which sensor-assay potency score (higher = more potent) is on record?
Answer: The sensor-assay potency score (higher = more potent) was -1.36.

Molecular target: MUDENG
Assay: as above
Settings: shRNA

Question: With TAACATTTGGCATGATTCCTTC as the sequence, how does the sensor-assay potency score (higher = more potent) read?
Answer: Its sensor-assay potency score (higher = more potent) is -0.439.

Question: How did the sensor-assay potency score (higher = more potent) turn out when TTGGTGGGGAGACTCAAGCTGA was run?
Answer: Its sensor-assay potency score (higher = more potent) is -1.09.

Question: Which sensor-assay potency score (higher = more potent) does the source give for TAATCTAAGTTCAAAGAGCAGT here?
Answer: The sensor-assay potency score (higher = more potent) was -0.489.

Question: With TTATTCTTAGTTGTACTTCTTC as the sequence, how does the sensor-assay potency score (higher = more potent) read?
Answer: Its sensor-assay potency score (higher = more potent) is 0.0203.

Question: Which sensor-assay potency score (higher = more potent) does the source give for TTATTGATGCGTGAACAGCTAT here?
Answer: Its sensor-assay potency score (higher = more potent) is -0.441.

Question: Which sensor-assay potency score (higher = more potent) does the source give for AAAAACTTGAACTGAATGCTGA here?
Answer: The sensor-assay potency score (higher = more potent) was -0.0187.

Question: Which sensor-assay potency score (higher = more potent) does the source give for TTGAATGACTCTAAAGGTGGAG here?
Answer: The sensor-assay potency score (higher = more potent) was 0.345.

Question: TAAGATCCTAAAATGAAGCTTT was tested. Which sensor-assay potency score (higher = more potent) did it give?
Answer: Its sensor-assay potency score (higher = more potent) is 0.347.

Question: With TATCCTGAAGTGGAGATCCATT as the sequence, how does the sensor-assay potency score (higher = more potent) read?
Answer: Its sensor-assay potency score (higher = more potent) is -1.27.

Question: How did the sensor-assay potency score (higher = more potent) turn out when TTGAACTGAATGCTGATCTGCA was run?
Answer: Its sensor-assay potency score (higher = more potent) is 0.719.

Question: Which sensor-assay potency score (higher = more potent) does the source give for TAGTTTTGTATTCCAAATGTGT here?
Answer: Its sensor-assay potency score (higher = more potent) is -0.698.

Question: Which sensor-assay potency score (higher = more potent) does the source give for TTCTTAGTTGTACTTCTTCCTC here?
Answer: The sensor-assay potency score (higher = more potent) was -1.23.

Molecular target: MUL1
Assay: as above
Settings: shRNA

Question: How did the sensor-assay potency score (higher = more potent) turn out when TTGAGCTCTTGGGAGACCCGGG was run?
Answer: The sensor-assay potency score (higher = more potent) was -0.319.

Question: TAACAGACCGCACAGCTCCTTC was tested. Which sensor-assay potency score (higher = more potent) did it give?
Answer: The sensor-assay potency score (higher = more potent) was -0.691.

Question: How did the sensor-assay potency score (higher = more potent) turn out when TTGCAGTTTTCCACAAACTGGC was run?
Answer: The sensor-assay potency score (higher = more potent) was -0.401.

Question: TTTAGCTCCCTTGAGCTCTTGG was tested. Which sensor-assay potency score (higher = more potent) did it give?
Answer: Its sensor-assay potency score (higher = more potent) is -0.00208.

Question: TTTCTTTAACAGACCGCACAGC was tested. Which sensor-assay potency score (higher = more potent) did it give?
Answer: The sensor-assay potency score (higher = more potent) was -0.894.

Question: TTAACAGACCGCACAGCTCCTT was tested. Which sensor-assay potency score (higher = more potent) did it give?
Answer: The sensor-assay potency score (higher = more potent) was -0.45.

Question: TTAGATAGTACTGCATGCCTTG was tested. Which sensor-assay potency score (higher = more potent) did it give?
Answer: The sensor-assay potency score (higher = more potent) was -0.152.

Question: Which sensor-assay potency score (higher = more potent) does the source give for TATAACAGCATAAGGCACGCAT here?
Answer: The sensor-assay potency score (higher = more potent) was -0.0376.

Question: Which sensor-assay potency score (higher = more potent) does the source give for TACTCTTTAAATCTTCACCCAA here?
Answer: Its sensor-assay potency score (higher = more potent) is -0.305.

Question: ATACACGGTCTCTAGACCCAGA was tested. Which sensor-assay potency score (higher = more potent) did it give?
Answer: The sensor-assay potency score (higher = more potent) was -0.85.

Question: TTCTATAACAGCATAAGGCACG was tested. Which sensor-assay potency score (higher = more potent) did it give?
Answer: The sensor-assay potency score (higher = more potent) was -0.579.

Molecular target: MUM1L1
Assay: as above
Settings: shRNA

Question: Which sensor-assay potency score (higher = more potent) does the source give for TTTGATTGCAGACTTCTTGTAA here?
Answer: The sensor-assay potency score (higher = more potent) was 0.165.

Question: How did the sensor-assay potency score (higher = more potent) turn out when TTAGATACTTTGCTTCAGCTGC was run?
Answer: The sensor-assay potency score (higher = more potent) was -0.267.

Question: How did the sensor-assay potency score (higher = more potent) turn out when TTTGTTTCTCTTTACAATCAAA was run?
Answer: The sensor-assay potency score (higher = more potent) was -1.34.

Question: TAACTGGGTAACTAATATCAGC was tested. Which sensor-assay potency score (higher = more potent) did it give?
Answer: Its sensor-assay potency score (higher = more potent) is -1.56.

Question: How did the sensor-assay potency score (higher = more potent) turn out when TTGAGATTTATTTAGGATCTTT was run?
Answer: The sensor-assay potency score (higher = more potent) was -0.143.

Question: Which sensor-assay potency score (higher = more potent) does the source give for TAAACCAGACTATCATTCCTGT here?
Answer: The sensor-assay potency score (higher = more potent) was -0.0642.

Question: How did the sensor-assay potency score (higher = more potent) turn out when TATTTCTGATATTTAAACCAGA was run?
Answer: The sensor-assay potency score (higher = more potent) was -0.575.

Question: Which sensor-assay potency score (higher = more potent) does the source give for TTAGTGATCTTCCATAGGCAGT here?
Answer: The sensor-assay potency score (higher = more potent) was -1.42.

Question: Which sensor-assay potency score (higher = more potent) does the source give for TAACACATGCACTTTCCTCTTT here?
Answer: Its sensor-assay potency score (higher = more potent) is -0.0342.

Question: TTGTGGTACATTTTGAGACAGC was tested. Which sensor-assay potency score (higher = more potent) did it give?
Answer: The sensor-assay potency score (higher = more potent) was -1.11.

Question: For TATTTGATTGCAGACTTCTTGT, which sensor-assay potency score (higher = more potent) is on record?
Answer: The sensor-assay potency score (higher = more potent) was 0.00671.

Question: For TTTGTTTCCACTTCACTTGGAA, which sensor-assay potency score (higher = more potent) is on record?
Answer: The sensor-assay potency score (higher = more potent) was 0.402.
